# Article PMC7862700, “An all-to-all approach to the identification of sequence-specific readers for epigenetic DNA modifications on cytosine”
# Experiments:
# Test in all cases: DAPPL (digital affinity profiling via proximity ligation, sequencing); 10 mM Tris-HCl pH 7.5, 50 mM NaCl, 1 mM DTT, 4% glycerol, room temperature, 30 min; GST-TFs on glutathione beads, 16-mer random dsDNA library, 0.1% formaldehyde crosslink after washing; high values mean tight binding
# FLI1 = target: T1, FLI1 (Homo sapiens, UniProt Q01543 1-452); details: protein: recombinant; tags: N-terminal GST; dsDNA, one strand shown
# T1 sequence: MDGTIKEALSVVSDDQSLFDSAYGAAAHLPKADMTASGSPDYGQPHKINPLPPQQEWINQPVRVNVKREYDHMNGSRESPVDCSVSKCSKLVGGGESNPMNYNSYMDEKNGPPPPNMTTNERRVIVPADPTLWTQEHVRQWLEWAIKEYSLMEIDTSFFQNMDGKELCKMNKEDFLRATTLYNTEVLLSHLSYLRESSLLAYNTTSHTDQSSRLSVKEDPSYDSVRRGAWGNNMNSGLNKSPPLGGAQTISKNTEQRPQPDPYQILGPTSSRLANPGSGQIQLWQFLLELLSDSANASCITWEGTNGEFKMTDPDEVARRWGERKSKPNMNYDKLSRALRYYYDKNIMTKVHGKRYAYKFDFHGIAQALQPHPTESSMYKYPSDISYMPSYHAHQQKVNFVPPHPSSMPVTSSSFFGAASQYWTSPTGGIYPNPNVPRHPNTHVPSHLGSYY
# In short: (§1)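 Binding signal is defined as a hexamer's read frequency for one factor over its frequency for the tag-only sample. To obtain reads, GST-fused human transcription factors were expressed in yeast, captured on glutathione beads, barcoded with DNA and pooled with that sample. Pools met 200 nmole of a 16-mer random double-stranded DNA library in Tris/NaCl/DTT/glycerol buffer for 30 min at room temperature before washing, 0.1% formaldehyde crosslinking, proximity ligation (BsaI/T4 ligase, 1 h, 37 °C), PCR and Illumina NextSeq500 sequencing.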
# ELK1 = target: T2, ELK1 (Homo sapiens, UniProt P19419 1-428); details: protein: recombinant; tags: N-terminal GST; dsDNA, one strand shown
# T2 sequence: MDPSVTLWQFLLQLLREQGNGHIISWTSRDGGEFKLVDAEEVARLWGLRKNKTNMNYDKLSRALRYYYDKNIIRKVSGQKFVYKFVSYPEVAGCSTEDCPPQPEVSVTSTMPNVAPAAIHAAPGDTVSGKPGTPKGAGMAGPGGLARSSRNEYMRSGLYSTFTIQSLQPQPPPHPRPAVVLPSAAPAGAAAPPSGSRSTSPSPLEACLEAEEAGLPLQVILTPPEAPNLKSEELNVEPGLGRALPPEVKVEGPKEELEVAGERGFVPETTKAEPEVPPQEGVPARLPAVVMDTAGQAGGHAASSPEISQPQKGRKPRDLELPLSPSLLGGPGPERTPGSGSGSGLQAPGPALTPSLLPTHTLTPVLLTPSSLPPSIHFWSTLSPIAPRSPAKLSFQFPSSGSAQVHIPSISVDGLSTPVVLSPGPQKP
# In short: as §1
# GABPA = target: T3, GABPA (Homo sapiens, UniProt Q06546 1-454); details: protein: recombinant; tags: N-terminal GST; dsDNA, one strand shown
# T3 sequence: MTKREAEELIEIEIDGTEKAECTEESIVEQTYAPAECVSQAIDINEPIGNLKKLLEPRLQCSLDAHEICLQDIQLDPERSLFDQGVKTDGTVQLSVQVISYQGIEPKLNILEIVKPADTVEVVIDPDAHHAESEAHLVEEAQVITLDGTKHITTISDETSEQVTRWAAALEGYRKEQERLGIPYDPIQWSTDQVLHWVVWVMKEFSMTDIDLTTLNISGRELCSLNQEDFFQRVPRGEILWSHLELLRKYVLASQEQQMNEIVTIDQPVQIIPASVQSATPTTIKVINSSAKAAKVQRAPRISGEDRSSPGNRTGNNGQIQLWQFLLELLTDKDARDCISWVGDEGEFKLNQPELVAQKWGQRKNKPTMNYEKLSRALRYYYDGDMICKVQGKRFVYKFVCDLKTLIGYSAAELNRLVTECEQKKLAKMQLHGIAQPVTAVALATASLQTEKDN
# In short: as §1
# ERG = target: T4, ERG (Homo sapiens, UniProt P11308 1-479); details: protein: recombinant; tags: N-terminal GST; dsDNA, one strand shown
# T4 sequence: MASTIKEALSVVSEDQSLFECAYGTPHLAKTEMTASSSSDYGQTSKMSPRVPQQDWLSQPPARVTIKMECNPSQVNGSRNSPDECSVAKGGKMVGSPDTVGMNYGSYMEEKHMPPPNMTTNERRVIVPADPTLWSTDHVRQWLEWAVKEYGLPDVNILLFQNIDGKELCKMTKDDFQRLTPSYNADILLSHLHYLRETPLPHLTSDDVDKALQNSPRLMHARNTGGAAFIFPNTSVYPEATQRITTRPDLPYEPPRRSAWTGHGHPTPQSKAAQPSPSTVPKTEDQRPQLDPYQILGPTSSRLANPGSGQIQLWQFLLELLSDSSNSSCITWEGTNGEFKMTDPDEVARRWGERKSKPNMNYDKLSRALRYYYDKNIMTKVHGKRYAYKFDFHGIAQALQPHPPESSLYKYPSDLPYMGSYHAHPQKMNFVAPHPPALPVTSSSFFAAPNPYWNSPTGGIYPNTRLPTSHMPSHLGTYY
# In short: as §1
# ELF1 = ELF1 (Homo sapiens, UniProt P32519 1-619); details: protein: recombinant; tags: N-terminal GST; dsDNA, one strand shown
# In short: as §1
# EHF = target: T5, EHF (Homo sapiens, UniProt Q9NZC4 1-300); details: protein: recombinant; tags: N-terminal GST; dsDNA, one strand shown
# T5 sequence: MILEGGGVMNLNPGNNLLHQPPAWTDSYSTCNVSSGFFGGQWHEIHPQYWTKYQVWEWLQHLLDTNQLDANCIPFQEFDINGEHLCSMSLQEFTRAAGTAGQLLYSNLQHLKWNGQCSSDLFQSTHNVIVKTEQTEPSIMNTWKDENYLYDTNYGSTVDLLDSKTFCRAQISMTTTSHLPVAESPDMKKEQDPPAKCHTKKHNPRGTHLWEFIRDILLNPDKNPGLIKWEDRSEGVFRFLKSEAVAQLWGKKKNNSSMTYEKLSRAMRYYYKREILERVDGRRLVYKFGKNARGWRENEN
# In short: as §1
# SPI1 = SPI1 (Homo sapiens, UniProt P17947 1-270); details: protein: recombinant; tags: N-terminal GST; dsDNA, one strand shown
# In short: as §1
# SPIB = SPIB (Homo sapiens, UniProt Q01892 1-262); details: protein: recombinant; tags: N-terminal GST; dsDNA, one strand shown
# In short: as §1
# ELK3 = target: T6, ELK3 (Homo sapiens, UniProt P41970 1-407); details: protein: recombinant; tags: N-terminal GST; dsDNA, one strand shown
# T6 sequence: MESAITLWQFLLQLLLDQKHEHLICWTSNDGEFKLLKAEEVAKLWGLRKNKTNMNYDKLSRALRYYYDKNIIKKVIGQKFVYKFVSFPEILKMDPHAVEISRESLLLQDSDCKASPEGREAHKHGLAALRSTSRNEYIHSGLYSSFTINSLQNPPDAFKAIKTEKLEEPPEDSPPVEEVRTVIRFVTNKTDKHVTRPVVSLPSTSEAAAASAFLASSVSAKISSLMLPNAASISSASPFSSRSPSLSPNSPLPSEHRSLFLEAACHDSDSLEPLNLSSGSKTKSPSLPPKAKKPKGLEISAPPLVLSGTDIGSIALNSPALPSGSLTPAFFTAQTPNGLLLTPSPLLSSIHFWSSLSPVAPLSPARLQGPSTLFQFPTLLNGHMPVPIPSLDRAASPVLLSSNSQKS
# In short: as §1
# FEV = target: T7, FEV (Homo sapiens, UniProt Q99581 1-238); details: protein: recombinant; tags: N-terminal GST; dsDNA, one strand shown
# T7 sequence: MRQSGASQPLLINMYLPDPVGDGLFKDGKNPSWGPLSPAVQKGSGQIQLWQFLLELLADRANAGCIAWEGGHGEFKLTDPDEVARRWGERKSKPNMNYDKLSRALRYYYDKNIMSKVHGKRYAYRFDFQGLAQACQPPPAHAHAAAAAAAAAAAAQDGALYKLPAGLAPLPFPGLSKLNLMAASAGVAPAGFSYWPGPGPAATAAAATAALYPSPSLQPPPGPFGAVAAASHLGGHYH
# In short: as §1
# ETV5 = ETV5 (Homo sapiens, UniProt P41161 1-510); details: protein: recombinant; tags: N-terminal GST; dsDNA, one strand shown
# In short: as §1
# HSF1 = HSF1 (Homo sapiens, UniProt Q00613 1-529); details: protein: recombinant; tags: N-terminal GST; chain copies: 3; dsDNA, one strand shown
# In short: as §1
# SPIC = target: T8, SPIC (Homo sapiens, UniProt Q8N5J4 1-248); details: protein: recombinant; tags: N-terminal GST; dsDNA, one strand shown
# T8 sequence: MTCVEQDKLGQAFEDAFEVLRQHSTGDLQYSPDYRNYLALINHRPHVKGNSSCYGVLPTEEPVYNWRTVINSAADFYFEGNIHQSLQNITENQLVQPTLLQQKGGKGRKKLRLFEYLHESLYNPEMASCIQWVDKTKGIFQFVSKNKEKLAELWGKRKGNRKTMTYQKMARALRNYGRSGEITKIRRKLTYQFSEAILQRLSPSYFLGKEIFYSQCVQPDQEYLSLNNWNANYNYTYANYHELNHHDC
# In short: as §1
# ELF4 = ELF4 (Homo sapiens, UniProt Q99607 1-663); details: protein: recombinant; tags: N-terminal GST; dsDNA, one strand shown
# In short: as §1
# ELK4 = target: T9, ELK4 (Homo sapiens, UniProt P28324-2 1-405); details: protein: recombinant; tags: N-terminal GST; dsDNA, one strand shown
# T9 sequence: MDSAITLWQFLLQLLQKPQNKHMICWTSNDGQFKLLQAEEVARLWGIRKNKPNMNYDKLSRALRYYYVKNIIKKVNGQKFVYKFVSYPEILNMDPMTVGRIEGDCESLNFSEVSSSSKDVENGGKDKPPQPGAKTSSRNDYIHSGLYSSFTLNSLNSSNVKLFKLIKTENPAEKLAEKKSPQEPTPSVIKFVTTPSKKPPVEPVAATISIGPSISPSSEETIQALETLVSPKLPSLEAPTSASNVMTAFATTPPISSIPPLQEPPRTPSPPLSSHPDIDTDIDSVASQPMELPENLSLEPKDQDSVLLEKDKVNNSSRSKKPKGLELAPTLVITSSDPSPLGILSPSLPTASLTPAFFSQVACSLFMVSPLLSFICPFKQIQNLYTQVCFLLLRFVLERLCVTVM
# In short: as §1
# ETV2 = target: T10, ETV2 (Homo sapiens, UniProt O00321 1-342); details: protein: recombinant; tags: N-terminal GST; dsDNA, one strand shown
# T10 sequence: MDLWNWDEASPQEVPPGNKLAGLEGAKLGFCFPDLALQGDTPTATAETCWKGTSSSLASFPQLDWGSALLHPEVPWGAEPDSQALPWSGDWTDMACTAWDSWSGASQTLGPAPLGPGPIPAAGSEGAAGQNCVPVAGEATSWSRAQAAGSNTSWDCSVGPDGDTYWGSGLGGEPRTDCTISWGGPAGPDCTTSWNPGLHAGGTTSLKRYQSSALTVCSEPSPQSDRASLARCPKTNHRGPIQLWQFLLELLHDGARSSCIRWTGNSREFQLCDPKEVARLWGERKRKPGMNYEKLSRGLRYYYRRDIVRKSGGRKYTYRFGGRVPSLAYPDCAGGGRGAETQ
# In short: as §1
# ELF3 = target: T11, ELF3 (Homo sapiens, UniProt P78545 1-371); details: protein: recombinant; tags: N-terminal GST; dsDNA, one strand shown
# T11 sequence: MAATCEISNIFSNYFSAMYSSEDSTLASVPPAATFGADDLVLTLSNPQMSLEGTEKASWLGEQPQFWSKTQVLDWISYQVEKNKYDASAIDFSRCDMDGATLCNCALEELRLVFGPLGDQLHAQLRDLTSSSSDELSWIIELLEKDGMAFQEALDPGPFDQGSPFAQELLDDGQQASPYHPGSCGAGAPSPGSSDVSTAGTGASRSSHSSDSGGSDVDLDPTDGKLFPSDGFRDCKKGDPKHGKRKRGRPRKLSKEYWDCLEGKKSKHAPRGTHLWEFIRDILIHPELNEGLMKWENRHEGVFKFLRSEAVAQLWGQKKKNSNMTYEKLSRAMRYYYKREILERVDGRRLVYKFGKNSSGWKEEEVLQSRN
# In short: as §1
# CRX = CRX (Homo sapiens, UniProt O43186 1-299); details: protein: recombinant; tags: N-terminal GST; dsDNA, one strand shown
# In short: as §1
# ETV1 = ETV1 (Homo sapiens, UniProt P50549 1-477); details: protein: recombinant; tags: N-terminal GST; dsDNA, one strand shown
# In short: as §1
# SPIB, sequence (Q01892 whole entry): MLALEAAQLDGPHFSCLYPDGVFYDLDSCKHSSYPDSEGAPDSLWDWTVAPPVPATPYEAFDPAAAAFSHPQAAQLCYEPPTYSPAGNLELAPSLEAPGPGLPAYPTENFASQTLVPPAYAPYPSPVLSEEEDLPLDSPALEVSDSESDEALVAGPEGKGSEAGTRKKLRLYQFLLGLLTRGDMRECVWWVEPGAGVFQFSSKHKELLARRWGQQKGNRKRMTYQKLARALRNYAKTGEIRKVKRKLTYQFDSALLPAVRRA
# ETV5, sequence (P41161 whole entry): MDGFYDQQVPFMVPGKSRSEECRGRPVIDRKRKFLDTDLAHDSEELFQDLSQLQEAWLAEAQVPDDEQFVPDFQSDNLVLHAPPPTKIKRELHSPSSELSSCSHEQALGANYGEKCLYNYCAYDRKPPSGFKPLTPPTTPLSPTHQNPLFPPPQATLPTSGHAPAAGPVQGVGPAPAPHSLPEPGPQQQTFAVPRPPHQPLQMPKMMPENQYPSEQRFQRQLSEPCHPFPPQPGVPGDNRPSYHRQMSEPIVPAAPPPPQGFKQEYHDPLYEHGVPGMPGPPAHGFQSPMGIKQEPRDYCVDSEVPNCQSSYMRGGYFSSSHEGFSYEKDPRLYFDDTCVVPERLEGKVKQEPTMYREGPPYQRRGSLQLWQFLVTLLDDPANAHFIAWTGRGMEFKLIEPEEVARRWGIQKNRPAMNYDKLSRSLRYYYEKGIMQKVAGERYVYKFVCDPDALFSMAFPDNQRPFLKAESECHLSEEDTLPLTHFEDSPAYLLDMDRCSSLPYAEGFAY
# ELF4, sequence (Q99607 whole entry): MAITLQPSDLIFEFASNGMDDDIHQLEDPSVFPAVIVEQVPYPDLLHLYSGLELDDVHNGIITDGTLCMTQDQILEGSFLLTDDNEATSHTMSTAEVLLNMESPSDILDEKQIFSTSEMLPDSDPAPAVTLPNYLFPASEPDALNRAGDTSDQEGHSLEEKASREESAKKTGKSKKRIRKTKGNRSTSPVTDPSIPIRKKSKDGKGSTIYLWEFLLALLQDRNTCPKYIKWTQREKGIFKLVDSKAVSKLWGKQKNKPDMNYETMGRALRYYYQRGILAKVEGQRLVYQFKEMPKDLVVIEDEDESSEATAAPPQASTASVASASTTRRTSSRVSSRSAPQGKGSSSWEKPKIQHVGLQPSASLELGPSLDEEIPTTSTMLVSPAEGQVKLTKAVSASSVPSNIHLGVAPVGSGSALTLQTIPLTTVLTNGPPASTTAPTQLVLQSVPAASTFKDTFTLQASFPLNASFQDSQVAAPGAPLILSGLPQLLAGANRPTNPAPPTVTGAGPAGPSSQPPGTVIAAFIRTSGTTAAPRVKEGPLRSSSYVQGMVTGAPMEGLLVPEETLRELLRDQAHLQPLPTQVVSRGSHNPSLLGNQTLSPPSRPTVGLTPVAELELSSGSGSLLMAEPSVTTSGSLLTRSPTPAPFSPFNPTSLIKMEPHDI
# ETV1, sequence (P50549 whole entry): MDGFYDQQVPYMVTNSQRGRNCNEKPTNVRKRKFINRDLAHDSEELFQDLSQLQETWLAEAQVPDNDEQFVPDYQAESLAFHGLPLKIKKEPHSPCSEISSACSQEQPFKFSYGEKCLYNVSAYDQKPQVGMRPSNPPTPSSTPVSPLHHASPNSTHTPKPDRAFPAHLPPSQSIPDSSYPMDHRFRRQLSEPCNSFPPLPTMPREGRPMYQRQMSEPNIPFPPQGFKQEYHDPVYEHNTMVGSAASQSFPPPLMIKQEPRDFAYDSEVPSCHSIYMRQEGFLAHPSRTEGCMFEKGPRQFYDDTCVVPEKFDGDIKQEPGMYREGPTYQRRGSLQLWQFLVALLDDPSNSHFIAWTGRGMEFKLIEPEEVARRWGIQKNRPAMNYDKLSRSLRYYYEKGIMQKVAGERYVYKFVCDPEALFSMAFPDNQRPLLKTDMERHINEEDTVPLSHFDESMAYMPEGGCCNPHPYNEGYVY
# ELF1, sequence (P32519 whole entry): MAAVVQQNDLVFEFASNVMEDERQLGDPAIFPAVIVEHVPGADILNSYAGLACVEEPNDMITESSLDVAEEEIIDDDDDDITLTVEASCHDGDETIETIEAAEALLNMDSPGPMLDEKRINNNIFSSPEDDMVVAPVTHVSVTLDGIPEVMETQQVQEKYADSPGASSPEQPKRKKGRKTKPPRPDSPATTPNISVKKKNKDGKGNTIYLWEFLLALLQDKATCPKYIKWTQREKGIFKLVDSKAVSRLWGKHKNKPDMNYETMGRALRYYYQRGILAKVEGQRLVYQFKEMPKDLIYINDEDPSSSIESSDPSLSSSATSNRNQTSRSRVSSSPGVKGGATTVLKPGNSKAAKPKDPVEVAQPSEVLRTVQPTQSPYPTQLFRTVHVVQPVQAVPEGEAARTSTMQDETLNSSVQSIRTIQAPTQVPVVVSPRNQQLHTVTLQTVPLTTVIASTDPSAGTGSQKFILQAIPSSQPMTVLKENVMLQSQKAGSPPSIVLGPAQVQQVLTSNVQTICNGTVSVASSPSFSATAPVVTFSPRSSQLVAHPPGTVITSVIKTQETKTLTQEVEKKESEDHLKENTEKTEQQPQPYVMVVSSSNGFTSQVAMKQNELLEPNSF
# CRX, sequence (O43186 whole entry): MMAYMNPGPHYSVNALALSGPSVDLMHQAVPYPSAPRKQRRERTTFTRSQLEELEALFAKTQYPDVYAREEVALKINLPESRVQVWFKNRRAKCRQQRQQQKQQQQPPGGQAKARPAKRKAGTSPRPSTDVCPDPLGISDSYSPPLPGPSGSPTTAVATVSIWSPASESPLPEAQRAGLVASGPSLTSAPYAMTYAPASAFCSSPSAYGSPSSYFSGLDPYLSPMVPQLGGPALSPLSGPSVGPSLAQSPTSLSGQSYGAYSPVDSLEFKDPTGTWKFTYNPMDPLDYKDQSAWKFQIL
# HSF1, sequence (Q00613 whole entry): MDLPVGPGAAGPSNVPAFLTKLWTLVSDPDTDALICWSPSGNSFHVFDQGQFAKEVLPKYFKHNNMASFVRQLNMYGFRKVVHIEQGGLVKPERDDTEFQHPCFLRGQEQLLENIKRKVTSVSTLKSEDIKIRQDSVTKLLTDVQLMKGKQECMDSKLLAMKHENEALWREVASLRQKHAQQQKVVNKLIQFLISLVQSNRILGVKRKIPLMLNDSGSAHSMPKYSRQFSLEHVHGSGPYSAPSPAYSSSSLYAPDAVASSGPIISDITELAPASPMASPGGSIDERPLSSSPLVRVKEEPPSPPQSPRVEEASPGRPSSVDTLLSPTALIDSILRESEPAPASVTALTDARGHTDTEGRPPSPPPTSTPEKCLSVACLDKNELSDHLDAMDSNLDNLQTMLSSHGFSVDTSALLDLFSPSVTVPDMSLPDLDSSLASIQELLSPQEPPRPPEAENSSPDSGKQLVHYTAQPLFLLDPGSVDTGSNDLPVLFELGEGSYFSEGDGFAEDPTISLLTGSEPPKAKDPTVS
sequence,measurement,setting,value
AGCCTT,binding signal,FLI1,"1.12 fold enrichment (6-mer frequency, TF over GST control)"
same,binding signal,ELK1,"1.11 fold enrichment (6-mer frequency, TF over GST control)"
same,binding signal,GABPA,"1.01 fold enrichment (6-mer frequency, TF over GST control)"
same,binding signal,ERG,"1.11 fold enrichment (6-mer frequency, TF over GST control)"
same,binding signal,ELF1,"1.2 fold enrichment (6-mer frequency, TF over GST control)"
same,binding signal,EHF,"1.15 fold enrichment (6-mer frequency, TF over GST control)"
same,binding signal,SPI1,"1.12 fold enrichment (6-mer frequency, TF over GST control)"
same,binding signal,SPIB,"1.21 fold enrichment (6-mer frequency, TF over GST control)"
same,binding signal,ELK3,"1.03 fold enrichment (6-mer frequency, TF over GST control)"
same,binding signal,FEV,"1.15 fold enrichment (6-mer frequency, TF over GST control)"
same,binding signal,ETV5,"1.13 fold enrichment (6-mer frequency, TF over GST control)"
same,binding signal,HSF1,"1.26 fold enrichment (6-mer frequency, TF over GST control)"
same,binding signal,SPIC,"1.17 fold enrichment (6-mer frequency, TF over GST control)"
same,binding signal,ELF4,"1.18 fold enrichment (6-mer frequency, TF over GST control)"
same,binding signal,ELK4,"1.03 fold enrichment (6-mer frequency, TF over GST control)"
same,binding signal,ETV2,"1.2 fold enrichment (6-mer frequency, TF over GST control)"
same,binding signal,ELF3,"1.23 fold enrichment (6-mer frequency, TF over GST control)"
same,binding signal,CRX,"1.42 fold enrichment (6-mer frequency, TF over GST control)"
same,binding signal,ETV1,"1.17 fold enrichment (6-mer frequency, TF over GST control)"
